The text below walks through data of ChEMBL document CHEMBL3988442, “University of Dundee, Small-Polar-MMV Screening Library” (2021).

The target of test [1] is T1, Aspartate--tRNA(Asp/Asn) ligase (Mycobacterium tuberculosis (strain ATCC 25618 / H37Rv)) (UniProt P9WFW3). Further: in the data most compounds retested in dose-response had high values.
T1 sequence (whole entry): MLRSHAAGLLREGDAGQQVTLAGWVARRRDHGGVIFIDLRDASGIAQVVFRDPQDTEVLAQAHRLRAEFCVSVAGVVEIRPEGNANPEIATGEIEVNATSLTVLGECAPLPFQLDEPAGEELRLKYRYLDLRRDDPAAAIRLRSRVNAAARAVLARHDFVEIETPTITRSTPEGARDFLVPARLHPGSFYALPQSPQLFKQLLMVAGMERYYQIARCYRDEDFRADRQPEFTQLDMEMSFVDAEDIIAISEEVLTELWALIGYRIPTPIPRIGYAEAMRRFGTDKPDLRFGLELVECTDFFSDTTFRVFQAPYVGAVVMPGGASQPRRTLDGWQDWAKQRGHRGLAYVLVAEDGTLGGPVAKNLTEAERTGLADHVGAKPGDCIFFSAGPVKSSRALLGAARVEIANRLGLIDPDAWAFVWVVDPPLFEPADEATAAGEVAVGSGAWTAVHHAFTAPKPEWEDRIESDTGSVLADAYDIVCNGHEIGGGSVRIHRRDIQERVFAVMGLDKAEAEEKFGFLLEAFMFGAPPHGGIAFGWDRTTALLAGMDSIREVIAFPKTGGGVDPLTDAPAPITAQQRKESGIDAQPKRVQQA
In words: Assay for Asp RNA synthetase-1 from Mycobacterium tuberculosis. It is filed as functional. Further details: scale not given: direction of the effect not stated beside the values. Particulars: 30 µM.

For test [2], the target named is Shiga toxin 2 (Escherichia coli O157:H7) (UniProt P09385+P09386). The test is described as follows: E. coli 0.157:H7 Shiga Toxin SOP - stx2 screening assay. The format is functional. The arrangement: scale not given: direction of the effect not stated beside the values. To be noted: 30 µM.

As to `Cc1n[nH]c(C)c1NC(=O)CN1CCOC(Cn2cccn2)C1` (stereo not given), the Percent Effect is -0.605% in test [1] and 31.6% in test [2].
Take `Cc1ncsc1C(=O)NC1CCN(CC(=O)N(C)c2ccccc2)CC1`: the figures for the Percent Effect in test [1] and in test [2] were -3.57% and 34%, respectively.
In the case of `CCc1nnc2n1CCN(C(=O)c1cc(Br)c[nH]1)C2`, the Percent Effect in test [1] is -3.52%; in test [2] it was -47.9%.
Take `CSCC(CCO)NC(=O)Nc1cc(Br)ccc1C` (stereo not given): the Percent Effect in test [1] is 3.02%; in test [2], -10.3%.
For `CN1CCCc2cc(CNC(=O)c3ccncc3)ccc21`, in that order: -7.79% and -75.2%.
For `CCc1nnc2n1CCN(C(=O)c1ccc3nc(C)c(C)nc3c1)C2`, in that order: -2.42% and 7.1%.
The like results for `N#Cc1cccnc1N1CCC2(CCCN(C3CCOCC3)C2=O)C1` (stereo not given) were, in that order, -3.99% and -16.3%.
Consider `Cc1nc(C)n(CC2CN(CCOCC(F)(F)F)CCO2)n1` (stereo not given), for which the figures for the Percent Effect in test [1] and in test [2] were 3.1% and 8.57%, respectively.
For `CC(C)N1CC(C(=O)NCCOc2ccc3c(c2)OCO3)CC1=O` (stereo not given), in that order: -3.6% and 13.8%.
Consider `CC(NC(=O)N1CCC(n2cncn2)CC1)c1ccc(F)cc1F` (stereo not given), for which the results for the Percent Effect in test [1] and in test [2] were -3.4% and 7.64%, respectively.
`CN(C(=O)c1ccccn1)c1nc2c(s1)CCc1c-2cnn1C`: the Percent Effect in test [1] is 50%; in test [2], -76.1%.
With `CCC1CN(C(=O)c2ccc(=O)[nH]c2)CCC(=O)N1Cc1ccccc1` (stereo not given), the Percent Effect in test [1] is -4.62%; in test [2], 5.03%.
As to `c1ccc(Cn2cc(CNCC3CCCN3c3cccnn3)cn2)cc1` (stereo not given), the figures for the Percent Effect in test [1] and in test [2] were 8.82% and 22.8%, respectively.
As to `CSc1ccc(C(CN)N2CCc3sccc3C2)cc1` (stereo not given), the Percent Effect was -1.53% in test [1] and -31.4% in test [2].
For the molecule `CN1CCN(CCO)C(=O)C12CCN(Cc1ccsc1)CC2`, the values for the Percent Effect in test [1] and in test [2] were -3.89% and -1.74%, respectively.
For `CS(=O)(=O)CCSc1cccc(C#N)c1`, in that order: 0.641% and 4.17%.
For `Cc1nc([C@@H]2C[C@@H]3CCN(C(=O)Cc4ccsc4)C[C@H]3O2)no1`, in that order: -2.49% and 2.89%.
For `O=C(Nc1cc(F)ccc1OCC1CCCO1)N1CCCC1` (stereo not given), in that order: -3.7% and 0.98%.
For `COc1cccc(CCNS(=O)(=O)c2ccc(NC(C)=O)cc2)c1`, the Percent Effect was -1.32% in test [1] and -9.96% in test [2].
For `CCCn1[nH]cc/c1=N\C(=O)CN1CCn2c(nnc2C2CC2)C1`, in that order: -2.17% and 25.6%.
